# Screening data deposited in PubChem by National Center for Advancing Translational Sciences (NCATS).
# DT40 TDP1 no CPT – qHTS for Inhibitors of human tyrosyl-DNA phosphodiesterase 1 (TDP1): qHTS in cells in absence of CPT; hit rate 15% among 420,000; DT40 Tdp1-/- hTDP1 cells, no CPT, ATP luminescence, 48 h; Potency, µM (highest dose often 46.2 µM), without a hit: at the highest dose activity change, negative = growth inhibition, actives largely listed as inhibitors; also: potency is read from the fitted curve at half-maximal effect; nearly all actives have a fitted effect of over 55% in size
#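 Chicken DT40 Tdp1-/- cells complemented with human TDP1, screened without camptothecin (DMSO vehicle only), 400 cells/well. Compounds pin-transferred, cells incubated at 37 °C for at least 48 hr. Growth read as ATP-dependent luminescence (CellTiter-Glo, 30 min at RT).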
# DT40 TDP1 CPT – growth inhibition of DT40 Tdp1-/-;hTDP1 cells with camptothecin (screen for TDP1 inhibitors); hit rate 12% among 420,000; chicken DT40 Tdp1-/-;hTDP1 cells + 20 nM CPT, ATP luminescence, 48 h; AID 686979; Potency, µM (titrated, usually from 46.2 µM), for inactives: at the top dose activity change, negative = growth inhibition, usual class: inhibitors; also: potency is read from the fitted curve at half-maximal effect; nearly all actives have a fitted effect of over 55% in size
#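 Chicken DT40 Tdp1-/- cells stably complemented with human TDP1 were seeded at 400 cells/well in medium containing 20 nM camptothecin, exposed to pin-transferred compounds, and grown at 37 °C for at least 48 hr. Viability was read as ATP luminescence.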
# IL-1B inflam inh – blocks inflammasome-driven IL-1 beta release; THP-1 LPS/ATP IL-1B secretion, AlphaLISA, 16 h; hits give low values; activity change, % at 57.5 µM; hit rate 4.7% among 360,000; in the data active = activity change below about -50%; inconclusive = mostly about -30% to -49%
#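 Secreted IL-1B measured by AlphaLISA bead assay after 16 h compound exposure of THP-1 cells; compounds (final up to 57.5 uM) added 1 h before LPS (250 ng/mL) and ATP (1.25 mM) stimulation; lower signal means less secretion.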
# HT1080NT lethal – kills 2HG-producing HT-1080-NT fibrosarcoma cells; HT-1080-NT fibrosarcoma viability, CellTiter-Glo ATP luminescence, 48 h; Potency, µM (series often up to 46.1 µM), without a hit: top-dose activity, negative = less viability, hits mostly cytotoxic; hit rate 1.6% among 360,000; AID 686970;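 also: NT is the 2HG producing partner of a matched IDH1 knockdown line; potency is read from the fitted curve at half-maximal effect; 0% = DMSO-treated cells and -100% = media-only wells without cells; nearly all actives have a fitted effect of over 55% in size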
#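 HT-1080-NT fibrosarcoma cells (2HG-overproducing), 750 cells/well in RPMI with 5% FBS, dosed after 2 h and incubated 48 h at 37C. CellTiter-Glo luminescence normalized to DMSO and no-cell wells; concentration-response curves fitted and classed.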
# HT1080 IDH1KD tx – kills HT-1080 cells with IDH1 knockdown | HT-1080 IDH1 knockdown viability, ATP luminescence, 48 h | hit rate 2% among 360,000 | Potency, µM (doses to about 46.1 µM), without a hit: top-dose activity, negative = toxicity, most hits filed as cytotoxic;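 also: potency is read from the fitted curve at half-maximal effect; 0% = DMSO wells and -100% = cell-free medium wells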
#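 In this qHTS, HT-1080 cells depleted of IDH1 are exposed for 48 h at 37 °C to compound titrations. Toxicity is scored from CellTiter-Glo luminescence, with DMSO as full viability and medium alone as none.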
# The depositor's hits bear a star; ? = inconclusive; . = not tested or not shown; ! = a repeat was not active; [ ] = remark or other dose. Hits are enriched below; roughly 19% of the tested compounds scored in any of these assays. Unless noted, calls follow the shape of the dose curve; as a rule, active = well fitted curve in the direction sought with a large enough effect; inconclusive = small, poorly fitted or top-dose-only effect, or another doubt; inactive = no such curve, though single readings can be large; an effect the other way counts as inactive or inconclusive. Unless noted, % is scaled to controls: 0 for no effect and ±100 for the full control effect.
SMILES,DT40 TDP1 no CPT,DT40 TDP1 CPT,IL-1B inflam inh,HT1080NT lethal,HT1080 IDH1KD tx
Nc1nc(N)c2cnnn2n1,-1%,8%,22,4%,12%
CN(C)c1ccc([P+](=O)c2ccc(N(C)C)cc2)cc1,21µM*,?,-21,4%,2%
CCCC(=O)NC(Oc1ccc(Cl)cc1Cl)C(Cl)(Cl)Cl (centres undefined),-16%,-4%,3,3%,1%
Cc1nc2c(c(C)nn2-c2ccccc2)c(C)c1CCC(=O)N1CCC2(CC1)OCCO2,?,?,0,3%,6%
O=c1cccc2n1CC1CC2CN(S(=O)(=O)c2cc(Cl)ccc2Cl)C1 (centres undefined),0%,-13%,0,-1%,-9%
Oc1c(Cl)c(Cl)c(Cl)c(Cl)c1Cl,21µM*,?,-11,?,?
CC(=O)OC1(C)CC(C)C(=O)C(C(O)CC2CC(=O)NC(=O)C2)C1 (centres undefined),0.21µM*,0.18µM*,-109*,1.6µM*,0.13µM*
O=C1NC(=O)N(CCc2ccc(F)cc2)C(=O)/C1=C/c1ccco1,?,?,-53*,-1%,-14%
Cc1ccc(S(=O)(=O)N(C)C)cc1NC(=O)C(C)[N+]12CCN(CC1)CC2 (centres undefined),2%,14%,18,6%,3%
O=c1[nH]c(=S)n(Cc2ccc(F)cc2)c(O)c1/C=N/N1CCCCC1,?,-18%,-11,-8%,-1%
Cc1cc(C)nc(N2CCCC(C(=O)Nc3nc4ccc(S(C)(=O)=O)cc4s3)C2)n1 (centres undefined),?,?,-16,-25%,?
CN1CC=C(c2c[nH]c3ccccc23)CC1,-18%,-30%,-6,-18%,5%
Cc1ccc(-c2c(C)n3c4c(=O)n(C)c(=O)n(C)c4nc3n2CCO)cc1,0.18µM*,0.26µM*,.,.,.
CC(C)=CCCC1(C)C=Cc2c(O)c3c(c(CC=C(C)C)c2O1)OC12C(=CC4CC1C(C)(C)OC2(C/C=C(/C)C(=O)O)C4O)C3=O (centres undefined),3.7µM*,4.6µM*,.,.,.
CCCCCCC(=O)c1c(O)n(-c2ccc(OC)cc2)c(=O)[nH]c1=O (tested in a mixture with another compound),26µM*,-29%,20,-18%,-7%
CC(=O)Nc1cccc(-c2csc(C(O)c3cccc(Cl)c3)n2)c1 (centres undefined),18µM*,23µM*,5,-29%,-19%
CCCCn1c(N)c(N(CCOC)C(=O)CN2CC=C(c3ccccc3)CC2)c(=O)[nH]c1=O,?,?,4,11%,15%
O[C@@H]1CCCC[C@@H]1N1CCC(c2ccccc2)CC1,8%,-3%,.,.,.
O=C(Nc1c(Cl)cccc1Cl)Oc1cccc2cccnc12,4.6µM*,4.1µM*,128,6.5µM*,3.7µM*
COc1cccc(N(C(C)=O)C2=NCCCS2)c1,5%,-2%,16,5%,5%
CC(=O)OC[C@]12C[C@H](OC(=O)CC(C)C)C(C)=C[C@H]1O[C@H]1[C@H](O)[C@@H](OC(C)=O)[C@@]2(C)[C@]12CO2,0.0092µM*,0.012µM*,.,.,.
Cc1ccc(-n2c(=O)[nH]c3ccc(Br)cc3c2=O)cc1,-21%,-28%,.,.,.
COc1ccc(C(=O)O[C@H]2CC[C@@]3(C)C4CCC5[C@]6(O)C[C@H](O)[C@@]7(O)C(CN8C[C@@H](C)CC[C@H]8[C@@]7(C)O)[C@]6(O)C[C@@]53O[C@@]42O)cc1OC (some centres undefined),-27%[21.1 µM],1%[21.1 µM],.,.,.
CCCCn1c(N)c(C(=O)OCC2CCCO2)c2nc3ccccc3nc21 (centres undefined),18µM*,18µM*,-2,?,-17%
CC(=O)OC(C)(C)/C=C/C(=O)C(C)(O)C1C(O)CC2(C)C3CC=C4C(CC(O)C(=O)C4(C)C)C3(C)C(=O)CC12C (centres undefined),0.016µM*,0.026µM*,-99*,0.12µM*,0.046µM*
SMILES,DT40 TDP1 no CPT,DT40 TDP1 CPT,IL-1B inflam inh,HT1080NT lethal,HT1080 IDH1KD tx
CC(C)=CC1C(C(=O)OCc2cccc(Oc3ccccc3)c2)C1(C)C (centres undefined),-4%,-10%,.,.,.
COc1ccc(C(c2nnnn2-c2ccc3c(c2)OCCO3)N2CCC(n3c(=O)[nH]c4ccccc43)CC2)cc1 (centres undefined),16µM*,?,?,18µM*,15µM*
Nc1c(C(=O)Nc2ccc(Cl)c(C(F)(F)F)c2)sc2nc3c(cc12)N1CCC3CC1,13µM*,13µM*,.,.,.
CC(C)CCCC1(C)C=Cc2c(O)c3c(c(CCC(C)C)c2O1)OC12C(CC4CC1C(C)(C)OC2(CCC(C)C(=O)O)C4O)C3=O (centres undefined),-7%,-13%,.,.,.
O=C(NCC1=C(c2ccc3ccccc3c2)C[C@@H]2CC[C@H]1N2Cc1ccco1)c1nccs1,16µM*,?,-28,-18%,-2%
Cc1cccc(N=C2c3cc([N+](=O)[O-])ccc3-c3c2cc([N+](=O)[O-])cc3[N+](=O)[O-])c1,18µM*,8.2µM*,-96*,-3%,-13%
COCCN1C(=NCCCOC(C)C)N[C@@H](c2ccccc2)C(C(=O)OC)=C1C,?,?,20,-8%,-3%
O=C(Nc1nc(-c2ccccc2)c(-c2ccccc2)s1)c1ccc(S(=O)(=O)N(CCCl)CCCl)cc1,?,6%,0,-10%,-12%
COc1cccc(C(O)c2nc(-c3ccncc3)cs2)c1 (centres undefined),9.2µM*,23µM*,13,?,-18%
COc1nc(N)nc2c1ncn2[C@@H]1O[C@H](CO)[C@@H](O)[C@@H]1O,-26%,?,.,.,.
COC(=O)C1=C(c2ccc(-c3ccccc3)c(F)c2)C[C@@H]2CC[C@H]1N2C(=O)NCCNC(C)=O,?,21µM*,11,-2%,4%
CN1C(=O)N(C)C(=O)C2(Cc3cc(NC(=O)c4ccc(F)cc4)ccc3N3CCCC32)C1=O (centres undefined),?,?,-1,0%,27%
Cc1ccc(NC(=O)c2cccn(Cc3ccccc3C)c2=O)c(C)c1,-23%,-11%,.,.,.
CCCCCCOC(=O)c1ccccc1N,-17%,?,-4,-1%,-7%
CN1C[C@H](CO)C=C2c3cccc4[nH]cc(c34)C[C@H]21,?,3.7µM*,-11,-3%,-4%
COC(=O)C1=C(c2cccc3c2S(=O)(=O)c2ccccc2-3)C[C@@H]2CC[C@H]1N2C(=O)N1CCc2cc(OC)c(OC)cc2C1,21µM*,21µM*,-17,-5%,-13%
Cc1[nH]nc2c1C1(CCC(c3ccccc3)CC1)C(C#N)=C(N)O2 (centres undefined),-28%,?,-14,-14%,-26%
Cc1ncc(CO)c(CN)c1O,-24%,?,.,.,.
COC(=O)C1=C(c2ccccc2)C[C@@H]2CC[C@H]1N2C(=O)NCCNC(C)=O,-12%,9%,41,14%,1%
COc1cc(C)c(CN2CC=C(c3ccc(F)cc3)CC2)cc1C,?,-10%,8,?,-11%
